Results reported in PubChem BioAssay AID1159580 (chemical genetic matrix, 2015).
Values joined by “and” are separate entries in the source; they are usually repeats but may differ in a detail not shown here. Equal values may be shown once. The campaign covered roughly 5,500 compounds. About 2,000 (36%) were called active. Inconclusive results (about 18%) are left out. Cut-off read from the data, not from the text of the source: active = normalized growth mostly below about 0.91 (no sharp cut-off); inconclusive = no clear call, values can overlap the other calls; inactive = mostly above about 0.92. This is one part of the list.

Assay: chemical genetic growth profiling, strain panel (AID 1159580);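 note: tested at 20 µM; growth read once vehicle control cultures reached saturation at 30 °C; 1 = growth at the plate median or of vehicle wells; lower values mean less growth of the strain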
Conditions: S. cerevisiae deletion strains, growth OD
[1] = locus YAL040C, strain CLN3, stronger effect = lower value
[2] = locus YCL061C, strain MRC1 (second series), stronger effect = lower value
[3] = locus YDR150W, strain NUM1, stronger effect = lower value
[4] = locus YDR363W, strain ESC2, stronger effect = lower value
[5] = locus YER002W, strain NOP16, stronger effect = lower value
[6] = locus YGR229C, strain SMI1, stronger effect = lower value
[7] = locus YMR263W, strain SAP30, stronger effect = lower value
[8] = locus YNL128W, strain TEP1, stronger effect = lower value
[9] = locus YNL175C, strain NOP13, stronger effect = lower value
[10] = locus YNL197C, strain WHI3, stronger effect = lower value
[11] = locus YNL224C, strain SQS1, stronger effect = lower value
[12] = locus YNL322C, strain KRE1, stronger effect = lower value
[13] = locus YOR083W, strain WHI5 (second series), stronger effect = lower value
[14] = locus YPL055C, strain LGE1, stronger effect = lower value
[15] = locus YPL241C, strain CIN2, stronger effect = lower value
[16] = locus YMR307W, strain GAS1, stronger effect = lower value

Measured: normalized growth

O=C(Nc1cc(C(=O)Nc2ccc(S(=O)(=O)O)cc2S(=O)(=O)O)cc(C(=O)Nc2ccc(S(=O)(=O)O)cc2S(=O)(=O)O)c1)Nc1cc(C(=O)Nc2ccc(S(=O)(=O)O)cc2S(=O)(=O)O)cc(C(=O)Nc2ccc(S(=O)(=O)O)cc2S(=O)(=O)O)c1
inactive: locus YAL013W, strain DEP1, stronger effect = lower value 0.995 | [1] 1.01 | [2] 0.998 | [3] 0.997 | [4] 0.954 | [5] 1.02 | locus YGR078C, strain PAC10, stronger effect = lower value 0.987 | [6] 0.995 | [7] 0.99 | [8] 1 | [9] 1.01 | [10] 1.01 | [11] 0.993 | [12] 1.02 | [13] 0.993 | [14] 0.968 | [15] 1.01

CC(C)(C)c1o[nH]c(=O)c1CC(N)C(=O)O (stereo not drawn)
inactive: [1] 1.03 | [2] 1.01 | [5] 1 | [16] 0.968 | [8] 1 | [9] 1 | [10] 0.991 | [11] 0.992 | [12] 0.997 | [13] 1 | [15] 1.02

CC1=C[C@@H]2c3cccc4[nH]cc(c34)C[C@H]2N(C)C1
inactive: [1] 0.988 | [5] 0.993 | locus YJR075W, strain HOC1, stronger effect = lower value 1 | [7] 0.996 | [16] 1.01 | [9] 1 | [10] 1.01 | [11] 0.987 | [13] 1

Clc1cc(I)cc(Cl)c1NC1=NCCN1
inactive: [1] 1.01 | [2] 1.01 | [4] 1.02 | [5] 1.01 | [16] 0.987 | [9] 1.01 | [10] 1.01 | [11] 1.01 | [13] 1.06 | [14] 0.986

N=S(=O)(O)Cc1noc2ccccc12
inactive: [1] 0.966 | [2] 1 | [4] 1.03 | [5] 1.01 | [6] 1.01 | [16] 1.01 | [8] 1.05 | locus YNL153C, strain GIM3, stronger effect = lower value 0.998 | [9] 0.996 | [10] 1.02 | [11] 1.01 | [13] 1 | [15] 1.01

CC1(C)CC[C@]2(C(=O)O)CC[C@]3(C)C(=CCC4[C@@]5(C)CC[C@@H](O)C(C)(C)C5CC[C@]43C)C2C1 (stereo partly drawn)
active: locus YKL009W, strain mrt4, stronger effect = lower value 1.45 [resistant] | locus YKL068W, stronger effect = lower value 1.21 [resistant] | locus YKL085W, strain MDH1 (second series), stronger effect = lower value 1.09 [resistant] | locus YKL085W, strain MDH1, stronger effect = lower value 1.09 [resistant]
inactive: locus YAL021C, strain ccr4, stronger effect = lower value 1.02 | locus YAL026C, strain drs2, stronger effect = lower value 1.01 | locus YAL030W, strain snc1, stronger effect = lower value 1.03 | locus YBL061C, strain skt5, stronger effect = lower value 1.01 | locus YBR009C, strain hhf1, stronger effect = lower value 0.995 | locus YBR021W, strain FUR4, stronger effect = lower value 1.02 | locus YBR023C, strain chs3, stronger effect = lower value 1.01 | locus YBR171W, strain sec66, stronger effect = lower value 1.05 | locus YBR229C, strain ROT2, stronger effect = lower value 1.01 | locus YBR231C, strain swc5, stronger effect = lower value 1.02 | locus YBR279W, strain paf1, stronger effect = lower value 1.01 | locus YCL011C, strain gbp2, stronger effect = lower value 1.01 | locus YCL016C, strain dcc1, stronger effect = lower value 1.03 | locus YCL029C, strain bik1, stronger effect = lower value 1.01 | locus YCL069W, strain vba3, stronger effect = lower value 1.02 | locus YCR088W, strain abp1, stronger effect = lower value 1.01 | locus YDL005C, strain med2, stronger effect = lower value 1.03 | locus YDL035C, strain GPR1, stronger effect = lower value 1.01 | locus YDL040C, strain nat1, stronger effect = lower value 1.01 | locus YDL074C, strain BRE1, stronger effect = lower value 1.06 | locus YDL101C, strain DUN1, stronger effect = lower value 1.02 | locus YDL134C, strain PPH21, stronger effect = lower value 1.04 | locus YDL185W, strain tfp1, stronger effect = lower value 1.02 | locus YDR001C, strain nth1, stronger effect = lower value 1.01 | locus YDR069C, strain doa4, stronger effect = lower value 1.05 | locus YDR101C, strain arx1, stronger effect = lower value 0.991 | locus YDR137W, strain rgp1, stronger effect = lower value 1.07 | [3] 1.01 | locus YDR159W, strain sac3, stronger effect = lower value 1.04 | locus YDR162C, strain NBP2, stronger effect = lower value 1.05 | locus YDR195W, strain ref2 0.987 | locus YDR297W, strain sur2, stronger effect = lower value 1 | locus YDR318W, strain mcm21, stronger effect = lower value 1.02 | locus YDR334W, strain swr1, stronger effect = lower value 1.03 | locus YDR335W, strain msn5, stronger effect = lower value 1.02 | locus YDR388W, stronger effect = lower value 1.02 | locus YDR392W, strain spt3, stronger effect = lower value 1.03 | locus YDR502C, strain sam2, stronger effect = lower value 1.02 | locus YEL003W, strain gim4, stronger effect = lower value 1.02 | locus YEL037C, strain rad23, stronger effect = lower value 1.01 | locus YEL061C, strain CIN8 (second series), stronger effect = lower value 1 | locus YER015W, strain faa2, stronger effect = lower value 1.01 | locus YER016W, strain bim1, stronger effect = lower value 1.03 | locus YER110C, stronger effect = lower value 1.02 | locus YER111C, strain swi4, stronger effect = lower value 1.01 | locus YER155C, strain BEM2 (second series), stronger effect = lower value 1.02 | locus YER155C, strain BEM2, stronger effect = lower value 1.01 | locus YER167W, strain BCK2, stronger effect = lower value 1.01 | locus YFR010W, strain ubp6, stronger effect = lower value 1.01 | locus YGL078C, strain dbp3, stronger effect = lower value 1.04 | locus YGL086W, strain mad1, stronger effect = lower value 1.03 | locus YGL167C, strain pmr1, stronger effect = lower value 1.03 | locus YGL173C, strain kem1, stronger effect = lower value 1.02 | locus YGL227W, strain vid30, stronger effect = lower value 1.01 | locus YGL240W, strain doc1, stronger effect = lower value 1.03 | locus YGL248W, strain PDE1, stronger effect = lower value 1.02 | locus YGL253W, strain hxk2, stronger effect = lower value 1.01 | locus YGR135W, strain pre9, stronger effect = lower value 1.02 | [6] 1.05 | locus YGR252W, strain gcn5, stronger effect = lower value 0.944 | locus YHR013C, strain ard1, stronger effect = lower value 1.04 | locus YHR027C, strain rpn1, stronger effect = lower value 1.02 | locus YHR030C, strain SLT2, stronger effect = lower value 1.01 and 1.02 | locus YHR079C, strain IRE1 (second series), stronger effect = lower value 1.01 | locus YHR079C, strain IRE1, stronger effect = lower value 1.05 | locus YHR094C, strain hxt1, stronger effect = lower value 1.01 | locus YHR129C, strain ARP1, stronger effect = lower value 1.01 | locus YHR142W, strain chs7, stronger effect = lower value 1.02 | locus YHR200W, strain rpn10, stronger effect = lower value 1.01 | locus YIL066C, strain RNR3, stronger effect = lower value 1.03 | locus YIL073C, strain SPO22, stronger effect = lower value 1.05 | locus YIL125W, strain kgd1, stronger effect = lower value 1.01 | locus YJL092W, strain hpr5, stronger effect = lower value 1.02 | locus YJL095W, strain BCK1 (second series), stronger effect = lower value 1.03 | locus YJL095W, strain BCK1, stronger effect = lower value 1.05 and 1.02 | locus YJL115W, strain asf1, stronger effect = lower value 1.01 | locus YJL129C, strain trk1, stronger effect = lower value 1.04 | locus YJL134W, strain LCB3, stronger effect = lower value 1.01 | locus YJL154C, strain vps35, stronger effect = lower value 1.01 | locus YJL164C, strain tpk1, stronger effect = lower value 1.02 | locus YJL166W, strain qcr8, stronger effect = lower value 1.02 | locus YJL168C, strain set2, stronger effect = lower value 1.02 | locus YJL187C, strain SWE1 (second series), stronger effect = lower value 1.04 | locus YJR043C, strain POL32, stronger effect = lower value 1 | locus YJR066W, strain TOR1, stronger effect = lower value 0.982 | locus YKL160W, strain elf1, stronger effect = lower value 1.02 | locus YKL190W, strain CNB1, stronger effect = lower value 1.02 | locus YKR001C, strain vps1, stronger effect = lower value 0.993 | locus YKR026C, strain gcn3, stronger effect = lower value 1.02 | locus YKR091W, strain srl3, stronger effect = lower value 1.02 | locus YLL001W, strain dnm1, stronger effect = lower value 1.01 | locus YLL026W, stronger effect = lower value 1.02 | locus YLL041C, strain sdh2, stronger effect = lower value 1.02 | locus YLR027C, strain aat2, stronger effect = lower value 1.01 | locus YLR039C, strain RIC1, stronger effect = lower value 1.11 | locus YLR058C, strain SHM2, stronger effect = lower value 1.02 | locus YLR102C, strain apc9, stronger effect = lower value 1.02 | locus YLR113W, strain HOG1, stronger effect = lower value 0.951 | locus YLR221C, strain rsa3, stronger effect = lower value 1 | locus YLR258W, strain gsy2, stronger effect = lower value 1.01 | locus YLR262C, strain YPT6 (second series), stronger effect = lower value 0.984 | locus YLR262C, strain YPT6, stronger effect = lower value 1.1 | locus YLR268W, strain sec22, stronger effect = lower value 0.986 | locus YLR320W, strain mms22, stronger effect = lower value 1.01 | locus YLR342W, strain FKS1 (second series), stronger effect = lower value 0.964 | locus YLR342W, strain FKS1, stronger effect = lower value 1.01 | locus YLR357W, strain rsc2, stronger effect = lower value 1.03 | locus YLR370C, strain arc18, stronger effect = lower value 1 | locus YLR371W, strain rom2, stronger effect = lower value 0.992 | locus YLR384C, strain iki3, stronger effect = lower value 1.02 | locus YLR418C, strain cdc73, stronger effect = lower value 1.09 | locus YML016C, strain PPZ1, stronger effect = lower value 1.01 | locus YML032C, strain rad52, stronger effect = lower value 0.991 | locus YML120C, strain ndi1, stronger effect = lower value 1.01 | locus YML124C, strain tub3, stronger effect = lower value 1.01 | locus YMR058W, strain fet3, stronger effect = lower value 1.02 | locus YMR078C, strain ctf18, stronger effect = lower value 1.02 | locus YMR125W, strain sto1, stronger effect = lower value 1.04 | locus YMR129W, stronger effect = lower value 1.01 | locus YMR205C, strain PFK2, stronger effect = lower value 1.03 | locus YMR223W, strain ubp8, stronger effect = lower value 1.02 | locus YMR231W, strain pep5, stronger effect = lower value 1.02 | [16] 0.976 | locus YNL067W, strain RPL9B, stronger effect = lower value 1.05 | locus YNL071W, strain lat1, stronger effect = lower value 1 | [8] 1.03 | locus YNL183C, strain NPR1, stronger effect = lower value 0.994 | locus YNL209W, strain ssb2, stronger effect = lower value 1.01 | locus YNL233W, strain BNI4, stronger effect = lower value 1.03 | locus YNL248C, strain rpa49, stronger effect = lower value 1.01 | locus YNL250W, strain rad50, stronger effect = lower value 1.04 | locus YNL271C, strain bni1, stronger effect = lower value 1.03 | locus YNL298W, strain CLA4, stronger effect = lower value 1.07 | locus YNL307C, strain MCK1, stronger effect = lower value 1.03 | locus YNL322C, strain KRE1 (second series), stronger effect = lower value 1.04 | locus YNR049C, strain mso1, stronger effect = lower value 1.02 | locus YNR052C, strain pop2, stronger effect = lower value 1.03 | locus YOL012C, strain htz1 1.33 | locus YOL147C, strain pex11, stronger effect = lower value 1 | locus YOR001W, strain rrp6, stronger effect = lower value 1.02 | locus YOR061W, strain CKA2, stronger effect = lower value 1.02 | locus YOR069W, strain VPS5, stronger effect = lower value 1.02 | locus YOR070C, strain gyp1, stronger effect = lower value 1.03 | locus YOR080W, strain dia2, stronger effect = lower value 1.01 | locus YOR083W, strain WHI5, stronger effect = lower value 1.02 | locus YOR106W, strain vam3, stronger effect = lower value 1.03 | locus YOR136W, strain idh2, stronger effect = lower value 1.01 | locus YOR144C, strain elg1, stronger effect = lower value 1.01 | locus YOR184W, strain ser1, stronger effect = lower value 1.03 | locus YOR231W, strain MKK1, stronger effect = lower value 0.997 | locus YOR265W, strain rbl2, stronger effect = lower value 1.02 | locus YOR270C, strain vph1, stronger effect = lower value 0.997 | locus YOR290C, strain snf2, stronger effect = lower value 1.02 | locus YOR316C, strain cot1, stronger effect = lower value 1.01 | locus YPL051W, strain arl3, stronger effect = lower value 1 | locus YPL078C, strain atp4, stronger effect = lower value 1.04 | locus YPL106C, strain sse1, stronger effect = lower value 1.03 | locus YPL240C, strain hsp82, stronger effect = lower value 1.01 | locus YPL256C, strain CLN2, stronger effect = lower value 1.05 | locus YPR119W, strain clb2, stronger effect = lower value 1.01 | locus YPR141C, strain kar3, stronger effect = lower value 1.02 | locus YPR163C, strain tif3, stronger effect = lower value 1.02 | locus YPR167C, strain met16, stronger effect = lower value 1.03 | strain wtn01, stronger effect = lower value 1
